aDG glyco act – alpha-DG glycosylation activation | 360,000 compounds, 0.22% hits | activation, % at 10 µM | Pro5-aDG cells, alpha-DG glycosylation AlphaScreen (IIH6); 0% Pro5, 100% B10-LARGE cell signal;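 active = activation of at least 8% versus controls, or a plate z-score of at least 8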;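 also: Pro5 are CHO cells carrying HIG-tagged alpha-DG that lacks glycosylation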
rCAG binder – binds r(CAG) RNA repeats. r(CAG) RNA repeat, TO-PRO-1 dye displacement fluorescence. inhibition, % at 3 µM. 370,000 compounds, 1.3% hits. AID 651821;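 active = inhibition above the plate cutoff, the mean of all test compounds on that plate plus 3 SD, cut at about 35% in these data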;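 also: 0% = DMSO alone and 100% = 100 µM mitoxantrone as full dye displacement; higher means more dye released from RNA so lower well fluorescence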
APOBEC3A inh – human APOBEC3A DNA deaminase inhibition; 330,000 compounds, 0.41% hits; inhibition, % at 20 µM; recombinant A3A, FAM/TAMRA ssDNA deamination fluorescence; AID 493011; P31941;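 active = at least 40% inhibition at 20 µM here, with at most 30% in a related deaminase screen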;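 also: plate controls were A3A with DMSO for no effect and wells lacking A3A enzyme for full effect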
Target sequence (P31941 whole entry, looked up): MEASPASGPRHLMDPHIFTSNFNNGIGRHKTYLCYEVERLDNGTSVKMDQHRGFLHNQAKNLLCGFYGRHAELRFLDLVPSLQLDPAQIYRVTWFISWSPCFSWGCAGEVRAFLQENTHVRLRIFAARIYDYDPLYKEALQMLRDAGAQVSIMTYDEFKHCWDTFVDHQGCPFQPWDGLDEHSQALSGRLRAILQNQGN
APOBEC3G inh – blocks human APOBEC3G single-stranded DNA deamination. Q9HC16. recombinant A3G, ssDNA deamination FAM/TAMRA fluorescence. inhibition, % at 20 µM. 330,000 compounds, 0.28% hits. AID 493012;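 active = inhibition of at least 40% at 20 µM, with no more than 30% in the related APOBEC3A deaminase screen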;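 also: plate controls were DMSO wells with A3G for no effect and wells lacking A3G enzyme for full effect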
PHOSPHO1 inh – PHOSPHO1 (human) inhibition; 290,000 compounds, 1.1% hits; Q8TCT1; inhibition, % at 13.3 µM; recombinant PHOSPHO1, absorbance phosphatase assay; in the data active = inhibition above about 60%
ALR H2O2 inh – human ALR oxidase inhibition via reduced H2O2; P55789; purified ALR, DTT oxidation, H2O2 HRP-luminol luminescence; inhibition, % (test concentration not listed); 290,000 compounds, 3.8% hits;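 active = mean replicate inhibition above about 79%, with every replicate also reaching it, limit read from the data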
Target sequence (P55789 whole entry, looked up): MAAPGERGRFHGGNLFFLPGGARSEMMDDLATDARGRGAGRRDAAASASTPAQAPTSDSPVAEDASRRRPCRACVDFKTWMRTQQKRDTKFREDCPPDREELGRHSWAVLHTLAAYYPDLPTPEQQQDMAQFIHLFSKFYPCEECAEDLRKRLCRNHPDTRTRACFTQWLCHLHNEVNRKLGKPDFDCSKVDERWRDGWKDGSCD
* hit, by the source's call; x = no result given. Rows were chosen to be rich in hits. Some 5.4% of all compounds tested hit in one or more screens of this group.

SMILES	aDG glyco act	rCAG binder	APOBEC3A inh	APOBEC3G inh	PHOSPHO1 inh	ALR H2O2 inh
COc1cccc(NC(=O)CSc2c3c(nc4ccccc24)CCCC3)c1	1	3	9	-2	-20	99*
CC[C@@]1(c2ccccc2OC)C(=O)N(C(=O)OC)N1C(=O)OC	0	x	-1	-4	25	x
Cc1onc(-c2ccccc2Cl)c1C(=O)Nc1nnc(-c2ccc(Br)cc2)s1	0	46*	-7	-12	-18	-7
CCNC(=S)NN(c1ccccc1)c1ccccc1	0	-1	1	-2	0	98*
CCc1ccc(C2c3[nH]c4ccccc4c3CCN2C(=O)CNC(N)=O)cc1 (centres undefined)	0	0	0	-3	37	x
CCN(c1ccc(NC(=O)COC(=O)/C=C/c2ccco2)cc1)C(C)C	0	3	-2	-2	x	99*
Cc1cc(N2CCOCC2)nc(-c2ccc([N+](=O)[O-])cc2)n1	0	0	2	5	37	100*
CCSc1nc2sc3c(c2c(=O)n1C1CCCCC1)CCN(C)C3	0	2	x	x	60*	x
Cc1ccccc1-c1nnc(SCC(=O)Nc2ccc3c(c2)OCCO3)n1N	0	-1	-4	-8	25	98*
Cc1ccccc1Oc1ccc(NC(=O)C2CC=CCC2C(=O)O)cc1 (centres undefined)	0	3	1	4	6	7
Cc1nc2ccc(S(=O)(=O)NC(C(=O)NC3CCCC3)C(C)C)cc2s1 (centres undefined)	0	-1	0	-6	5	96*
COC(=O)[C@]12C[C@H](CC(=O)NCC3CCCCC3)C(=O)N(Cc3ccccc3)C1=C[C@H](COCc1ccccc1)O[C@@H]2C	x	2	x	x	x	x
O=C(NCc1ccccc1)[C@H]1CCCN1C(=O)[C@H]1CCCN1C(=O)c1ccc(Cl)cc1	x	0	x	x	x	x
CCc1ccc(S(=O)(=O)/N=C2\C=C(Nc3ccc(C(=O)O)cc3)C(=O)c3ccccc32)cc1	0	89*	6	6	36	x
Nc1sc(-c2ccccc2)cc1-c1n[nH]c(=S)n1C1CCCCC1	0	11	-2	-11	20	98*
COC(=O)c1cc(NCc2cccs2)ccc1N1CCOCC1	0	-3	0	0	-8	100*
O=C(CCS(=O)(=O)c1ccccc1)N(CCCN1CCOCC1)c1nc2ccccc2s1	0	-4	-1	3	x	98*
CCc1cc(C(=O)c2ccc(OC)cc2)c(NC(=O)COCC(=O)O)s1	0	27	-5	5	11	x
O=c1[nH]c(=O)n(Cc2ccccc2)c2nc(-c3ccco3)cc(C(F)(F)F)c12	0	12	0	1	18	-14
OC(c1ccc(Cl)cc1)c1ncc(-c2cccc(C(F)(F)F)c2)[nH]1 (centres undefined)	1	1	x	x	x	x
O=C(NCCNC(=O)Nc1ccc(Cl)cc1)Nc1ccc(Cl)cc1	0	4	x	x	x	x
O=C(O)CCc1ccc(-c2cccs2)n1Cc1ccco1	0	4	4	0	-50	99*
C=CCN=C1NC(c2cccc(Cl)c2)C(C(=O)OC)=C(C)N1C (centres undefined)	x	2	x	x	x	x
Brc1ccc(CSc2nnc(SCc3ccccc3)s2)cc1	x	3	x	x	x	x
CCC(=O)N1CCCC(C)(C(=O)Nc2ccc(C)c(C)c2)C1 (centres undefined)	0	1	x	x	x	x
SMILES	aDG glyco act	rCAG binder	APOBEC3A inh	APOBEC3G inh	PHOSPHO1 inh	ALR H2O2 inh
COC(=O)C1CN(Cc2cn(Cc3ccc(OC)cc3)nn2)CCS(=O)(=O)N1Cc1ccccc1 (centres undefined)	x	3	x	x	x	x
CC(=O)Oc1ccc(C(=O)Nc2cccc(C(=O)c3cccc(NC(=O)c4ccc(OC(C)=O)cc4)c3)c2)cc1	0	6	3	-7	-2	-3
Cc1ccc(C(=O)NNC(=S)NC(=O)c2ccc(Cl)cc2Cl)cc1	0	19	-1	-3	76*	64
NCC12CC3CC(C1)CC(c1ccc(Br)cc1)(C3)C2	0	16	-3	-12	27	-18
COC(=O)[C@]12C[C@H](CC(=O)N3CCSCC3)C(=O)N(Cc3cccc4ccccc34)C1=C[C@H](COCc1ccccc1)O[C@@H]2C	x	14	x	x	x	x
Cc1cc(C)c(S(=O)(=O)Nc2nnc(C)s2)c(C)c1	0	7	-1	-4	4	2
COc1cc(C(=O)NCc2nnc(SCC(=O)Nc3cc(C)cc(C)c3)o2)cc(OC)c1OC	0	0	-1	2	11	97*
